Assay outcomes (PubChem)
In the library only some 9.4% were active in any assay of this set; here they are far more common.
SARS PLpro yeast: qHTS of Yeast-based Assay for SARS-CoV PLP | Potency, µM (series often up to 32.9 µM), for the others: top-dose activity, positive = growth rescue, usual class: activators | S. cerevisiae expressing SARS-CoV PLpro, growth rescue | AID 485353, 2010 | actives 0.19% (n = 330,000); calls by dose curve; note: 0% is about no effect; nearly all actives have a fitted effect of over 55% in size
AMA1-RON2 inh: qHTS for Inhibitors of AMA1-RON; Towards Development of Antimalarial Drug Lead: Primary Screen. Plasmodium falciparum AMA1 (3D7) - RON2 peptide interaction. AlphaScreen AMA1-biotinylated RON2 peptide binding. Potency, µM (titrated, usually from 58.2 µM), inactives show at the top dose activity change, negative = inhibition, most hits filed as inhibitors. actives 0.2% (n = 360,000). AID 720542, 2013;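 note: 0% = vehicle wells and -100% = peptide control; nearly all actives have a fitted effect of over 45% in size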
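AMA1 (3D7) with his tag at 25 nM final met compounds first, then biotinylated RON2 peptide at 25 nM; detection used donor plus acceptor beads, 10 µg/mL apiece, read by AlphaScreen after 30 min at room temperature.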
Pf growth 48h: Primary qHTS for delayed death inhibitors of the malarial parasite plastid, 48 hour incubation. P. falciparum luciferase growth in erythrocytes, 48 h. actives 5.9% (n = 310,000). Potency, µM (highest dose often 28.7 µM), without a hit: at the top dose activity change, negative = inhibition, actives largely listed as inhibitors; note: % is set by controls: 0 for no effect and ±100 for the full control effect
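Cell-based growth assay: transgenic P. falciparum expressing firefly luciferase, cultured in red cells within RPMI 1640 containing 0.5% w/v Albumax, 24 mM bicarbonate and gentamycin. A drop in luciferase activity indicates inhibition.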
Pf growth 96h: Primary qHTS for delayed death inhibitors of the malarial parasite plastid, 96 hour incubation; P. falciparum luciferase reporter growth, 96 h; Potency, µM (top dose mostly 28.7 µM), without a hit: top-dose activity change, negative = inhibition, usual class: inhibitors; actives 6.9% (n = 320,000); note: % is set by controls: 0 for no effect and ±100 for the full control effect
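Parasite growth measured via integrated firefly luciferase reporter in P. falciparum. Infected erythrocytes at 2% hematocrit, 0.05% parasitemia final were treated 96 hours at 37 C under 5% CO2, and luminescence was read.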
Numbers without * were called inactive; [ ] = another dose, or the depositor's remark. Unless noted, calls come from the whole dose curve; as a rule, active = well fitted curve in the direction sought with a large enough effect; inconclusive = small, poorly fitted or top-dose-only effect, or another doubt; inactive = no such curve, though single readings can be large; an effect the other way counts as inactive or inconclusive. Potency is the fitted concentration of half-maximal effect.

CC(C)OC(=O)c1cn(-c2ccccc2)nc1-c1ccco1 was read as SARS PLpro yeast -7%, AMA1-RON2 inh 2%, Pf growth 48h 10µM* and Pf growth 96h -3%.
`COc1cc(C(=O)OCC(C)=O)c([N+](=O)[O-])cc1OC` gave SARS PLpro yeast 1%, AMA1-RON2 inh -18%, Pf growth 48h 6% and Pf growth 96h 5%.
Screening CC1CCN(c2nc3c(c(=O)n(C)c(=O)n3C)n2CCSc2nc3ccccc3s2)CC1 returned SARS PLpro yeast -2%, AMA1-RON2 inh -3% and Pf growth 96h inconclusive.
For CCCOC(=O)CSc1nc(N2CCOCC2)c2c(c1C#N)CC(C)(C)OC2 the results were SARS PLpro yeast 4%, AMA1-RON2 inh 3%, Pf growth 48h inconclusive and Pf growth 96h 1.9µM*.
`CCc1ccc(CNC(=O)C2CCN(S(=O)(=O)N3CC(C)CC(C)C3)CC2)cc1` (centres undefined) gave SARS PLpro yeast 22%, AMA1-RON2 inh -13%, Pf growth 48h -17% and Pf growth 96h 18%.
COCc1nnc(NS(=O)(=O)c2ccc(C)cc2)s1 was read as SARS PLpro yeast -2%, AMA1-RON2 inh -10%, Pf growth 48h 19% and Pf growth 96h 33%.
For CN(C)c1ccc(C2N3CC4(C)CN2CC(C)(C3)C4O)cc1 (centres undefined) the results were SARS PLpro yeast 0%, AMA1-RON2 inh 92% and Pf growth 96h 4.7µM*.
For CCOC(=O)C1(Cc2ccccc2C(F)(F)F)CCN(C2CCN(C(C)=O)CC2)CC1 the results were SARS PLpro yeast 1%, AMA1-RON2 inh 5%, Pf growth 48h 9.3µM* and Pf growth 96h inconclusive.
`CCCS(=O)(=O)c1nc(S(=O)(=O)c2ccc(C)cc2)c(N2CCCC(C)C2)s1` (centres undefined) gave SARS PLpro yeast -3%, AMA1-RON2 inh -19%, Pf growth 48h inconclusive and Pf growth 96h inconclusive.
Screening Cc1noc(NC(=O)c2ccc(Cl)cc2)c1Cl returned SARS PLpro yeast -1%, AMA1-RON2 inh -10%, Pf growth 48h -27% and Pf growth 96h -13%.
CCOC(=O)CS(=O)(=O)c1ccc(O)cc1 was read as SARS PLpro yeast -1%, AMA1-RON2 inh 0%, Pf growth 48h -6%[5.75 µM] and Pf growth 96h inconclusive.
Screening COc1ccc(C2CCCN2C(=S)Nc2cccc(C)c2C)cc1OC (centres undefined) returned SARS PLpro yeast -3%, AMA1-RON2 inh -28%, Pf growth 48h 12µM* and Pf growth 96h inconclusive.
For CCN1C(=O)CC(n2c(C)nc3ccccc32)C1=O (centres undefined) the results were SARS PLpro yeast 10%, AMA1-RON2 inh 0% and Pf growth 96h 11%.
`O=C(COC(=O)/C=C/c1ccc(Cl)cc1Cl)Nc1ccc2c(c1)OCCO2` gave SARS PLpro yeast 1%, AMA1-RON2 inh 0%, Pf growth 48h 28% and Pf growth 96h 2.9µM*.
`COc1ccc(C(=O)Nc2nc3ccccc3s2)cc1` gave SARS PLpro yeast -9%, AMA1-RON2 inh 3%, Pf growth 48h 169% and Pf growth 96h 0%.
Screening O=C(Oc1c(CN2CCOCC2)cc(Cl)c2cccnc12)c1ccccc1 returned SARS PLpro yeast inconclusive, AMA1-RON2 inh -73%, Pf growth 48h inconclusive and Pf growth 96h inconclusive.
`COc1cc(OC)cc(C(=O)N(Cc2cc3cc(C)ccc3[nH]c2=O)C(C)C)c1` gave SARS PLpro yeast -3%, AMA1-RON2 inh -15%, Pf growth 48h inconclusive and Pf growth 96h inconclusive.
`O=C(O)C1CC=CCC1C(=O)Nc1cccc([N+](=O)[O-])c1` (centres undefined) gave SARS PLpro yeast -1%, AMA1-RON2 inh 10%, Pf growth 48h 8% and Pf growth 96h 0%.
`COc1ccc(S(=O)(=O)N2CCOCC2)cc1NC(=O)c1cccc2c(=O)c(C)c(-c3ccccc3)oc12` gave SARS PLpro yeast 5%, AMA1-RON2 inh -5%, Pf growth 48h 5.2µM* and Pf growth 96h 2.1µM*.
`CCOCCCNS(=O)(=O)c1ccc(NC(=O)CN2C(=O)c3ccccc3C2=O)cc1` gave SARS PLpro yeast 4%, AMA1-RON2 inh -10%, Pf growth 48h -5% and Pf growth 96h inconclusive.
COCCOc1cc(NC(=O)c2cccc(OC)c2)c(Cl)cc1Cl was read as SARS PLpro yeast -1%, AMA1-RON2 inh -8%, Pf growth 48h 12µM* and Pf growth 96h inconclusive.
Screening COc1cc(/C=C/c2cc[n+](C)cc2)ccc1OCC(=O)Nc1ccc(Cl)c(Cl)c1 returned SARS PLpro yeast -5%, AMA1-RON2 inh 1%, Pf growth 48h inconclusive and Pf growth 96h -20%.
`COC(=O)CCC[N+](C)(C)C` gave Pf growth 48h inconclusive and Pf growth 96h 11µM*.
`COc1cccc(CNC(=O)CCNC(=O)Cn2ccc3ccccc3c2=O)c1` gave SARS PLpro yeast -1%, AMA1-RON2 inh 0%, Pf growth 48h 8% and Pf growth 96h inconclusive.
CCN(C(=O)C(C)Sc1ccc(S(=O)(=O)N2CCOCC2)cn1)c1ccccc1 (centres undefined) was read as SARS PLpro yeast 5%, AMA1-RON2 inh 8%, Pf growth 48h 13µM* and Pf growth 96h inconclusive.
`COc1ccccc1C1c2ccc3ccccc3c2Oc2ncn(CCN(C)C)c(=N)c21` (centres undefined) gave SARS PLpro yeast -4%, AMA1-RON2 inh -18%, Pf growth 48h 3.3µM* and Pf growth 96h 2.3µM*.
Screening CCOC(=O)C1CCN(C(=O)C(C)N(c2ccc(Oc3ccccc3)cc2)S(C)(=O)=O)CC1 (centres undefined) returned SARS PLpro yeast -1%, AMA1-RON2 inh -7%, Pf growth 48h inconclusive and Pf growth 96h inconclusive.
Screening Cc1cc2c3c(c1)C(C)(c1ccccc1)CC(C)(C)N3C(=O)C21C(C#N)=C(N)OC2=C1C(=O)CC(C)(C)C2 (centres undefined) returned SARS PLpro yeast -20%, AMA1-RON2 inh -5% and Pf growth 96h 1.9µM*.
For COC(=O)c1cccc(Nc2nc(-c3cccnc3)nc3ccccc23)c1 the results were SARS PLpro yeast -1%, AMA1-RON2 inh 7%, Pf growth 48h inconclusive and Pf growth 96h inconclusive.
CC1CCN(CC(O)COc2ccc(OCC(O)CN3CCC(C)CC3)cc2)CC1 (centres undefined) was read as SARS PLpro yeast 1%, AMA1-RON2 inh -5%, Pf growth 48h -11% and Pf growth 96h inconclusive.
Screening O=C(c1ccccc1OC(F)F)N1CCN(S(=O)(=O)c2ccc3c(c2)OCCCO3)CC1 returned SARS PLpro yeast 1%, AMA1-RON2 inh 37%, Pf growth 48h 15µM* and Pf growth 96h -25%.
`COc1ccc2oc(C(=O)N3CCN(S(=O)(=O)c4cccc([N+](=O)[O-])c4)CC3)c(C)c2c1` gave SARS PLpro yeast -1%, AMA1-RON2 inh -2%, Pf growth 48h inconclusive and Pf growth 96h 8.3µM*.
